{"source": "PubChem BioAssay AID2314", "about": "(National Center for Advancing Translational Sciences (NCATS), 2010)", "note": "Several values for one entry are separate records, joined by “and”; a condition that tells them apart may be missing. Identical values can stand only once. In all, about 300,000 compounds went through this assay and about 37,000 (12%) were called active. This is one part of a sample in which actives are shown more often than they occur. Unmarked numbers belong to inactive results. Rule as the data show it: active = max response mostly above about 13% (no sharp cut-off); inactive = mostly below about 14%.", "data": [{"assay": "Cycloheximide Counterscreen for Small Molecule Inhibitors of Shiga Toxin; also: read at 38.3 µM for the half of the compounds with a filed dose; 0% is about no effect", "conditions": "cell reporter, cycloheximide protein synthesis inhibition counterscreen; hits give high values", "values": [{"compound": "CCN(CC)CCOCCOc1ccc(Cl)c2ccccc12", "max response": "-2.87%"}, {"compound": "CC(C)[C@@H](C(=O)O)N(Cc1cccc(CN([C@H](C(=O)O)C(C)C)S(C)(=O)=O)c1)S(C)(=O)=O", "max response": "-2.74%"}, {"compound": "Cc1ccc(S(=O)(=O)Oc2ccc(/C=N/NC(=O)c3ccncc3)cc2)cc1", "max response": "6.52%"}, {"compound": "O=S(=O)(c1ccc2c(c1)OCCCO2)N1CCN(S(=O)(=O)c2c(F)cccc2F)CC1", "max response": "3.98%"}, {"compound": "O=c1c2c(nc3nc[nH]n13)CCC2", "max response": "-2.72%"}, {"compound": "O=C(c1cnn(-c2ccc(Cl)cc2)c1)c1ccccc1O", "max response": "60.1% (active)"}, {"compound": "CCSc1nnc(SCC(=O)NNC(=O)c2ccccc2F)s1", "max response": "6.26%"}, {"compound": "O=C(NCc1ccccc1)C(c1ccccc1)N(C(=O)c1csnn1)c1ccc(F)cc1", "note": "(configuration not stated)", "max response": "-4.47%"}, {"compound": "CCOc1cccc(/C=N/N2C(=O)CSC2=S)c1O", "max response": "13.3% (active)"}, {"compound": "COc1ccc(C(=O)N2CCCC(C(=O)c3ccccc3OC)C2)cc1OC", "note": "(configuration not stated)", "max response": "9.55%"}, {"compound": "C/C(=N\\NC(=O)c1cccc(N2CCCC2=O)c1)c1ccc(N)cc1", "max response": "27%"}, {"compound": "O=C(O)/C=C/c1cn(-c2ccccc2)nc1-c1cccs1", "max response": "20.8% (active)"}, {"compound": "Cc1cc2oc(=O)cc(CN3CCN(S(=O)(=O)c4cccs4)CC3)c2cc1C(C)C", "max response": "-2.14%"}, {"compound": "O=C1CN(Cc2ccccc2)S(=O)(=O)c2ccccc21", "max response": "-0.808%"}, {"compound": "CC(=O)n1cc([C@@H]2C=C(C(=O)N3CCN(Cc4ccc5c(c4)OCO5)CC3)O[C@H](OCc3ccc(CO)cc3)C2)c2ccccc21", "max response": "0.854%"}, {"compound": "O=C(c1c(Cl)cccc1Cl)N1CCN(c2cccc3[nH]ccc23)CC1", "max response": "-4.42%"}, {"compound": "COc1ccc2cc(C(=O)O)n(CC(=O)c3ccccc3)c2c1", "max response": "-1.7%"}, {"compound": "CC(C)C(=O)Nc1c2c(nn1-c1ccccc1)CSC2", "max response": "-1.75%"}, {"compound": "Cc1nc(Nc2ccccc2F)c2nnn(Cc3ccccc3Cl)c2n1", "max response": "-1.8%"}, {"compound": "CCOc1ccc(C(O)Cn2c(=N)n(CCN3CCCCC3)c3ccccc32)cc1", "note": "(configuration not stated)", "max response": "-4.27%"}, {"compound": "COc1ccc(C2C=C(c3ccc(Br)cc3)Nc3nc(NS(C)(=O)=O)nn32)cc1", "note": "(configuration not stated)", "max response": "-3.16%"}, {"compound": "COc1cccc(CNS(=O)(=O)c2ccc3c(c2)N(C(C)=O)CCS3)c1", "max response": "3.83%"}, {"compound": "Cc1cc(C)nc(N/N=C/c2ccc([N+](=O)[O-])o2)n1", "max response": "0.645%"}, {"compound": "CCOC(=O)c1ccc(NC(=S)N2CCCC2)cc1", "max response": "9.83%"}, {"compound": "CSc1nnc(-c2ccc(C(F)(F)F)cn2)o1", "max response": "15.3% (active)"}, {"compound": "CC(C)=CCc1c(O)c(CC=C(C)C)c2occ(-c3ccc(O)cc3)c(=O)c2c1O", "max response": "10.9% (active)"}, {"compound": "O=C(NCCc1ccccn1)c1ccc(COc2ccccc2)o1", "max response": "28.1% (active)"}, {"compound": "O=C(NCCc1ccccc1)Oc1ccc(Cl)cc1", "max response": "48.1% (active)"}, {"compound": "CCC(CC)C(=O)N1CCN(c2cccc(C)c2C)CC1", "max response": "4.17%"}, {"compound": "O=C1CCC(C(=O)N2CCCCO2)CN1Cc1cccc(C(F)(F)F)c1", "note": "(configuration not stated)", "max response": "30% (active)"}, {"compound": "COC(=O)c1sccc1NC(=S)Nc1ccc(C)cc1", "max response": "25.3%"}, {"compound": "Cc1ccc(OCCCC(=O)Nc2ccc(S(=O)(=O)Nc3cc(C)nc(C)n3)cc2)cc1", "max response": "-2.32%"}, {"compound": "CC(C)NS(=O)(=O)c1ccc(OCC(=O)NC2CCCCCC2)cc1", "max response": "1.29%"}, {"compound": "Nc1ccn(C2CC(O)C(CO)O2)c(=O)n1", "note": "(configuration not stated)", "max response": "-1.51%"}, {"compound": "COC(=O)C(C)n1cnc2c(nnn2-c2ccc(F)cc2)c1=O", "note": "(configuration not stated)", "max response": "-2.37%"}, {"compound": "Cc1cc(OCC(=O)N2CCN(c3ncccn3)CC2)ccc1Cl", "max response": "-2.98%"}, {"compound": "O=C(NCc1cc(F)cc(C(F)(F)F)c1)C1CCC(=O)N(C2CCCC2)C1", "note": "(configuration not stated)", "max response": "25.3%"}, {"compound": "Cn1nc(-c2ccccc2)c(CSc2cccc(Cl)c2)c1Cl", "max response": "-2.67%"}, {"compound": "COc1ccc(NC(=O)CN(C)C(=O)CNC(=O)C2CCCCC2)cc1", "max response": "4.44%"}, {"compound": "CS(=O)(=O)c1ccc2nc(NC(=O)c3ccc(Cl)nc3)sc2c1", "max response": "39.4% (active)"}, {"compound": "COc1cccc(C(=O)Nc2ccc(NC(=O)c3ccco3)cn2)c1", "max response": "55.5% (active)"}, {"compound": "Cc1ccc(NC(=O)CC2S/C(=N/N=C3\\CCCc4ccccc43)NC2=O)cc1", "note": "(configuration not stated)", "max response": "-4.9%"}, {"compound": "COc1ccc(N(CC(=O)N2CCOCC2)S(=O)(=O)c2ccccc2)cc1Cl", "max response": "-0.709%"}, {"compound": "CC(=O)c1ccc(S(=O)(=O)N2CCN(C(=O)/C=C/c3ccc4ccccc4n3)CC2)cc1", "max response": "-1.24%"}, {"compound": "Cc1ccc(C(=O)NCCN2CCOCC2)cc1C", "max response": "0.531%"}, {"compound": "COCCNC(=S)N(CCc1c(C)[nH]c2ccc(C)cc12)Cc1cccnc1", "max response": "-0.385%"}, {"compound": "CC(C)(C)c1ccccc1NC(=O)CN1C(=O)NC2(CCCC2)C1=O", "max response": "-4.11%"}, {"compound": "CCOC(=O)c1c(S(=O)(=O)Nc2ccc(CN3CCC(C)CC3)cc2)c(C)n(C)c1C", "max response": "-1.22%"}, {"compound": "O=C(c1ccc(Br)o1)N1CCN(CCOc2ccccc2)CC1", "max response": "-3.01%"}, {"compound": "CCN(CC)S(=O)(=O)c1ccc(NC(=O)c2cccnc2Cl)c(NC(=O)c2cccnc2Cl)c1", "max response": "-1.75%"}, {"compound": "O=C(Nc1cccnc1Cl)c1cc(-c2ccccc2O)on1", "max response": "17%"}, {"compound": "Cc1nn(C(C)C(=O)N2CCOCC2)c(=O)c2nn(-c3ccccc3)c(C)c12", "note": "(configuration not stated)", "max response": "-8.4%"}, {"compound": "COc1ccc(C(=O)N/N=c2\\oc3ccccc3cc2C(N)=O)cc1", "max response": "45%"}, {"compound": "Cc1cc(C)c(NC(=O)CN2CCCCCC2)c(C)c1", "max response": "34.2% (active)"}, {"compound": "CN(C)/C=C(\\C=[N+](C)C)c1[nH]ncc1[N+](=O)[O-]", "max response": "-6.11%"}, {"compound": "O=C(NCc1nnc(SCC(=O)N2CCCCCC2)o1)c1ccc(F)cc1", "max response": "-0.334%"}, {"compound": "O=C(NCCN1CCOCC1)c1ccc(/C=C2\\Sc3ccccc3N(Cc3ccc(F)cc3)C2=O)cc1", "max response": "11.1%"}, {"compound": "Cc1cccc(C(=O)Nc2nnc(Cc3c[nH]c4ccccc34)s2)c1", "max response": "3.09%"}, {"compound": "Cn1c(Nc2cccc(Cl)c2)nc2ccccc21", "max response": "33.5% (active)"}, {"compound": "CCc1ccc(NC(=O)C(=O)N/N=C(\\C)CC(=O)NCCOC)cc1", "max response": "20.1%"}, {"compound": "Cc1cc(NC(=O)CCC(=O)N(CC(=O)NCC2CCCO2)c2ccccc2)no1", "note": "(configuration not stated)", "max response": "-1.66%"}, {"compound": "CCCCCCCCn1c2c(c(=N)c3c1CCC3)CCCC2", "max response": "-1.22%"}, {"compound": "O=C(NCCc1ccccc1)C1CCC(Cn2c(=O)c3ccccc3n(Cc3cccnc3)c2=O)CC1", "note": "(configuration not stated)", "max response": "-1.63%"}, {"compound": "Cc1cc(C)cc(N(CC(=O)NC2CCCC2)C(=O)CCC(=O)Nc2nccs2)c1", "max response": "-5.07%"}, {"compound": "CCn1cc(C(=O)N[C@@H](C)C(=O)NCCO)c(=O)c2cc3c(cc21)OCO3", "max response": "-1.13%"}, {"compound": "O=C(CSCC(=O)Nc1cccc([N+](=O)[O-])c1)Nc1ccccc1", "max response": "7.14%"}, {"compound": "CCOc1cccc(/C=C/c2ccc3ccccc3n2)c1OC(C)=O", "max response": "25.2% (active)"}, {"compound": "CC(=O)Cn1cnc2c(cnn2-c2ccccc2)c1=O", "max response": "20.7% (active)"}, {"compound": "COc1ccccc1-n1cnc2cc(C(=O)NCC3CCCO3)ccc21", "note": "(configuration not stated)", "max response": "-2.15%"}, {"compound": "CCc1ccc(NC(=O)C(=O)NNC(=O)c2cccs2)cc1", "max response": "27.8% (active)"}, {"compound": "COc1ccc(C(=O)Nc2cccnc2)cc1C(=O)Nc1cccnc1", "max response": "-0.996%"}, {"compound": "COc1cc(OC)c2ccc(=O)oc2c1C(CCN1CCN(c2ccccc2)CC1)c1ccc2c(c1)OCO2", "note": "(configuration not stated)", "max response": "1.12% and 1.78%"}, {"compound": "O=C(NCc1cccnc1)C12CC3CC(CC(C3)C1)C2", "max response": "-4.42%"}, {"compound": "CC(=O)c1c(C)[nH]c(C(=O)COC(=O)c2cccc(S(=O)(=O)N(C)c3ccccc3)c2)c1C", "max response": "6.94%"}, {"compound": "CC(NCc1nc2ccccc2n1C)C12CC3CC(CC(C3)C1)C2", "note": "(configuration not stated)", "max response": "-1.92%"}, {"compound": "Fc1ccccc1OCCSc1nc2ccccc2o1", "max response": "26.3% (active)"}, {"compound": "COC(=O)c1ccc(NC(=S)Nc2cccc(C)n2)cc1", "max response": "10.2%"}, {"compound": "COc1cc(Cl)c(C)cc1NC(=O)CN1CCCCCC1", "max response": "0.423%"}, {"compound": "CCCC(=O)N1CCC(CCC(=O)NC2CC2)CC1", "max response": "10.7%"}, {"compound": "COc1ccc(NC(=O)c2ccco2)cc1NC(=O)c1ccc(C#N)cc1F", "max response": "1.08%"}, {"compound": "CCOC(=O)Cc1csc(NC(=O)Nc2ccccc2)n1", "max response": "21.8% (active)"}, {"compound": "Cc1ccc(S(=O)(=O)Cc2cc(-c3ccc(Cl)cc3)no2)cc1", "max response": "0.779%"}, {"compound": "O=C(NCc1ccc(Cl)cc1)c1cc(=O)nc2sc(-c3ccccc3)nn12", "max response": "-4.5%"}, {"compound": "O=C1/C(=C/c2coc3ccc(O)cc3c2=O)SC(=S)N1c1ccccc1", "max response": "-2.68%"}, {"compound": "CCC(=O)Nc1ccc(C(=O)N2CCN(C(=O)c3ccco3)CC2)cc1", "max response": "-1.69%"}, {"compound": "O=C(CSc1ccccc1)Nc1ccc(NC(=O)c2ccco2)cc1", "max response": "16.6%"}, {"compound": "O=C(NC1CC1)c1ccc2c(c1)NC(=O)c1ccccc1S2", "max response": "0.906%"}, {"compound": "CCN1CC(CN(C)Cc2nc(-c3ccc(Cl)cc3)no2)CC1=O", "note": "(configuration not stated)", "max response": "6.16%"}, {"compound": "CCCCC(=O)Nc1ccc(C(=O)NCCCn2ccnc2)cc1", "max response": "3.08%"}, {"compound": "Cc1ccc(C(=O)NC2CCN(C(=O)Nc3ccccc3Cl)CC2)cc1", "max response": "-2.19%"}, {"compound": "COc1cccc(NC(=O)C(=O)c2cn(CC(=O)N3CCOCC3)c3ccccc23)c1", "max response": "37.8% (active)"}, {"compound": "COc1ccc2oc(=N)c(C(=O)Nc3ccc(Br)cc3)cc2c1", "max response": "-2.54%"}]}]}
